The supplement of paper PMC6555819

How the values were obtained:
Assay in all cases: PBM binding z-score (relative to random genomic background probes); higher = stronger binding; sequences stand for … in GC…GCGATTGACAGCGTAGAATGAAGG
[1] = system: FXR:RXRa (NR concentration 270 nM, RXRa partner concentration 90 nM)
Procedure, shortened: (§1)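 Ligand-free nuclear receptor dimers were bound for 1 h to custom Agilent 4×180K protein-binding microarrays. Detection used antibodies against each partner (one per run). Binding z-scores rest on regression-normalized fluorescence, with random background probes as the reference.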

[2] = system: LXRa:RXRa (NR concentration 270 nM, RXRa partner concentration 90 nM)
Procedure, shortened: as §1

[3] = system: LXRa homodimer (NR concentration 270 nM)
Procedure, shortened: as §1

[4] = system: LXRb:RXRa (NR concentration 270 nM, RXRa partner concentration 90 nM)
Procedure, shortened: as §1

[5] = system: LXRb homodimer (NR concentration 270 nM)
Procedure, shortened: as §1

[6] = system: PPARa:RXRa (NR concentration 270 nM, RXRa partner concentration 90 nM)
Procedure, shortened: as §1

[7] = system: PPARg:RXRa (NR concentration 180 nM, RXRa partner concentration 90 nM)
Procedure, shortened: as §1

[8] = system: PPARg:RXRa 270nM:90nM, anti-RXR (NR concentration 270 nM, RXRa partner concentration 90 nM)
Procedure, shortened: as §1

[9] = system: PPARg:RXRa 30nM:10nM, anti-RXR (NR concentration 30 nM, RXRa partner concentration 10 nM)
Procedure, shortened: as §1

[10] = system: PPARg:RXRa 90nM:30nM, anti-RXR (NR concentration 90 nM, RXRa partner concentration 30 nM)
Procedure, shortened: as §1

[11] = system: PPARg:RXRa DBDmut IVT, anti-RXR (DBD mutation: RXRa K156A/R161A, NR concentration 270 nM, RXRa partner concentration 90 nM)
Procedure, shortened: as §1

[12] = system: PPARg:RXRa IVT, anti-PPARg (NR concentration 270 nM, RXRa partner concentration 90 nM)
Procedure, shortened: as §1

[13] = system: PPARg DBDmut:RXRa IVT, anti-PPARg (DBD mutation: PPARg1 K132A/R137A, NR concentration 270 nM, RXRa partner concentration 90 nM)
Procedure, shortened: as §1

[14] = system: PPARg DBDmut IVT, anti-PPARg (DBD mutation: PPARg1 K132A/R137A, NR concentration 270 nM)
Procedure, shortened: as §1

[15] = system: PPARg homodimer (NR concentration 180 nM)
Procedure, shortened: as §1

[16] = system: PXR:RXRa (NR concentration 270 nM, RXRa partner concentration 90 nM)
Procedure, shortened: as §1

[17] = system: PXR homodimer (NR concentration 270 nM)
Procedure, shortened: as §1

[18] = system: RARa:RXR (NR concentration 270 nM, RXRa partner concentration 90 nM)
Procedure, shortened: as §1

[19] = system: RARa homodimer (NR concentration 270 nM)
Procedure, shortened: as §1

[20] = system: RARb:RXRa (NR concentration 270 nM, RXRa partner concentration 90 nM)
Procedure, shortened: as §1

Sequence	PBM binding z-score [1]	PBM binding z-score [2]	PBM binding z-score [3]	PBM binding z-score [4]	PBM binding z-score [5]	PBM binding z-score [6]	PBM binding z-score [7]	PBM binding z-score [8]	PBM binding z-score [9]	PBM binding z-score [10]	PBM binding z-score [11]	PBM binding z-score [12]	PBM binding z-score [13]	PBM binding z-score [14]	PBM binding z-score [15]	PBM binding z-score [16]	PBM binding z-score [17]	PBM binding z-score [18]	PBM binding z-score [19]	PBM binding z-score [20]
GCAGACAGGTGAGACGCAGGTAACTCAGGGTGGC	-0.153	-0.129	-0.774	-0.355	-1.18	0.164	0.374	-0.0915	-0.758	-0.532	0.0725	0.0836	-0.435	-0.858	-0.513	-0.282	-0.385	0.154	-0.0204	0.422
CCTGCTAGGTCATGGTCAGCTCATCTACAGTATG	3.3	2.63	0.179	1.95	0.157	3.42	2.25	2.85	0.448	1.72	4.36	3.86	-0.0537	-0.157	1.09	1.52	-0.186	2.4	0.349	4.08
TCATATAGGTAAACAGGTGAGAGTCCGTAAGTTA	0.963	0.822	0.145	0.682	0.166	2.04	2.39	3.16	3.77	3.41	4.89	4.22	0.855	1.05	0.708	0.6	0.674	0.689	1.25	0.677
CCGAGGAGGTTATGGGGCATTCAGGCAACGGTGA	1.52	1.44	0.15	1.86	-0.173	2.84	1.66	2.11	0.0714	1.39	0.461	1.61	-0.326	-0.847	1.13	0.815	-0.214	1.43	-0.195	1.73
ACTATTAGTTGACTTAGGACAACCGATACGACGC	0.502	0.291	0.606	0.299	0.989	0.0286	1.11	0.164	0.448	0.273	-0.129	0.214	1.42	1.67	1.07	0.411	0.511	0.675	0.875	0.665
CCTGCTAGGTCATGGTCAGTTAATCTACAGTATG	3.84	2.66	0.0744	1.97	-0.163	3.48	2.31	2.88	0.868	2.13	4.72	3.92	0.767	0.558	1.63	2.31	-0.286	2.62	0.426	3.96
TCGAGTAGGTTACCGATGGGGCATTCAGCTTTCT	0.211	0.803	-0.358	0.678	-0.864	1.29	0.217	1.3	1.26	1.3	3.39	2.48	-0.681	-0.945	-0.276	-0.00678	-0.759	0.377	-0.625	0.88
CGTCAAAGTTCAAGGTAACGGAACAGAAAGCAGC	6.15	5.59	2.26	3.12	0.735	4.63	4.57	5.32	2.47	4.21	0.343	2.24	0.485	0.919	1.96	3.99	2.13	3.36	1.04	5.07
TCTGCTAGGTCAGTTGATCAGCTAACGAGCTGCC	0.721	0.672	-0.553	0.169	-0.0241	0.983	0.167	1.28	1.07	1.27	2.51	2.27	0.428	-0.296	-0.547	0.199	-0.78	0.424	-1.32	3
TCATATAGATAAAAGGTGAAAGTCGGTGTGGTAA	1.52	1.57	0.231	1.67	-0.152	3.28	3.63	5.16	5.42	5.56	3.23	2.25	0.674	0.805	1.56	1.12	0.535	1.83	1.65	1.73
CCAGACAGGTGAAAAGGTAACTCAGCCTCGATTA	0.33	0.666	-0.0851	0.744	-0.438	2.09	1.27	2.24	0.682	1.77	1.6	1.25	-0.262	-0.729	1.18	0.509	0.481	1.45	1.21	1.43
CGTCCAAGGTCATAGGAGGTCAGTGAGGACAGAT	7.69	7.5	5.15	6.18	0.987	5.86	5.58	5.89	2.52	4.86	3.74	4.55	1.02	0.649	5.73	6.88	11.7	6.37	3.47	5.29
AGAACGAGGGCACGGTGAGTTGATAGCAGAGTAG	1.12	0.775	-0.352	0.306	-0.638	2.61	2.7	2.19	0.933	1.2	3.46	4.14	1.46	0.552	0.477	1.76	0.0665	1.27	-0.263	2.75
TTACCAAGGTGAAGGTCGGTGATCCCTCTGTAGA	0.881	0.952	-0.494	0.467	-0.916	2.14	2.65	3.05	1.65	2.96	1.69	2.91	-0.0946	-0.454	0.55	0.481	-0.271	1.28	0.175	1.96
